Activity calls are given as the source filed them. No rule for the calls is given here.
Potency is read from the fitted curve at half-maximal effect.

This assay can be described thus: Immunotoxin (HA22) sensitization/mitigation study. Vehicle arm (PBS) (AID 1159510). To be noted: cancer cells viability with PBS vehicle (HA22 study); series mostly up to 46.1 µM; viability (% of control): at the top concentration.
In the case of `CC(C)c1onc(-c2c(Cl)cccc2Cl)c1COc1ccc(/C=C/c2cccc(C(=O)O)c2)c(Cl)c1`, the Potency is 3.32 µM (active).

For the compound `CC(C)(C)c1cc(NC(=O)Nc2ccc(-c3cn4c(n3)sc3cc(OCCN5CCOCC5)ccc34)cc2)no1`, the Potency is 0.59 µM (active).

As for `CC[C@@H]1C(=O)N(C)c2cnc(Nc3ccc(C(=O)NC4CCN(C)CC4)cc3OC)nc2N1C1CCCC1`, the Potency is 0.0066 µM (active).

In the case of `Cc1cccc(-c2nn(C(=S)Nc3ccccc3)cc2-c2ccnc3ccccc23)n1`, the Potency was 18.7 µM (active).

As for `CC[C@H](Nc1ncnc2nc[nH]c12)c1nc2cccc(F)c2c(=O)n1-c1ccccc1`, the Potency was 20.9 µM (active).

Consider `CCOc1cc(C(=O)Nc2ccc(Cl)c(-c3nc4ccccc4[nH]3)c2)cc(OCC)c1OCC`, for which the Potency is 14.8 µM (active).

Consider `CCn1c(-c2nonc2N)nc2c(C#CC(C)(C)O)ncc(OC[C@H]3CCCNC3)c21`, for which the Potency was 10.5 µM (active).

Take `C/C(=C\C(=O)Nc1ccccc1C(=O)O)c1ccc2ccccc2c1`: the Potency is 16.6 µM (active).

Consider `COc1ccc(C2=N[C@H](c3ccc(Cl)cc3)[C@H](c3ccc(Cl)cc3)N2C(=O)N2CCNC(=O)C2)c(OC(C)C)c1`, for which the Potency is 2.64 µM (active).

With `CCC(=C(c1ccccc1)c1ccc(OCCN(C)C)cc1)c1ccccc1`, the Potency was 23.5 µM (active).

As to `CC[C@@H]1C(=O)N(C)c2cnc(Nc3ccc(C(=O)NC4CCC(N5CCN(CC6CC6)CC5)CC4)cc3OC)nc2N1C(C)C` (stereo partly specified), the Potency is 0.0132 µM (active).

With `O=C(Nc1cccc(Cl)c1)Nc1ncc(CCNc2ncnc3ccsc23)s1`, the Potency is 29.6 µM (active).

Regarding `N#CC[C@H](C1CCCC1)n1cc(-c2ncnc3[nH]ccc23)cn1`, the Potency was 23.5 µM (active).

On to `NC(=O)c1c(OCc2c(F)cc(Br)cc2F)nsc1NC(=O)NCCCCN1CCCC1`, for which the Potency was 23.5 µM (active).

For the compound `CCCn1c(=O)c2[nH]c(C34CC5CC3C[C@@H](C5)C4)nc2n(CCC)c1=O`, the Potency is 16.6 µM (active).

In the case of `O=C(Nc1ccccc1-c1cn2c(CN3CCNCC3)csc2n1)c1cnc2ccccc2n1`, the Potency is 26.4 µM (active).

For the compound `Cn1c(=O)c(F)c(Nc2ccc(I)cc2F)c2c(=O)n(C[C@@H](O)CO)cnc21`, the Potency was 23.5 µM (active).

Consider `NC(=O)C1CCCc2c1[nH]c1ccc(Cl)cc21` (stereo unspecified), for which the “viability (% of control)” value is 95.3% (inactive).

Take `CN1CCN(c2cc(C(=O)Nc3ccc4c(c3)-c3c(c(C(N)=O)nn3-c3ccc(F)cc3)CC4)c(Cl)cn2)CC1`: the Potency is 26.4 µM (active).

As for `O=C(c1ccc(Nc2nccc(-c3cc4ccccc4s3)n2)cc1)N1CCC(N2CCCC2)CC1`, the Potency is 16.6 µM (active).

On to `CC(C)OC(=O)C1=CN(C(=O)c2ccc(F)c(F)c2)CC(C)(C)c2c1[nH]c1ccccc21`, for which the Potency was 2.96 µM (active).

Regarding `CNC(=O)c1ccc(N2C(=S)N(c3ccc(C#N)c(C(F)(F)F)c3)C(=O)C2(C)C)cc1F`, the “viability (% of control)” value was 87.8% (inactive).

`Cc1cnc(-c2cnc(NCCNc3ccc(C#N)cn3)nc2-c2ccc(Cl)cc2Cl)[nH]1`: the Potency was 0.935 µM (active).

Consider `CS(=O)(=O)c1cccc(CNc2nc(Nc3ccc4c(c3)CCC(=O)N4)ncc2C(F)(F)F)c1`, for which the Potency was 4.69 µM (active).

`COc1cc2nccc(Oc3ccc(NC(=O)C4(C(=O)Nc5ccc(F)cc5)CC4)cc3)c2cc1OC`: the Potency is 20.9 µM (active).

On to `CCc1cncnc1N1CCN(Cc2nc3ccc(C(F)(F)F)cc3[nH]2)CC1`, for which the Potency was 7.43 µM (active).

`COc1ccc(CCN(C)CCCOc2ccc(S(=O)(=O)c3[nH]c4ccccc4c3C(C)C)cc2)cc1OC`: the Potency was 26.4 µM (active).

Turning to `CCN(CC)CCCCNc1nc2cc(Cl)c(Cl)cc2nc1-c1ccc(-c2cccs2)s1`, the Potency was 18.7 µM (active).

As for `CCCS(=O)(=O)Nc1ccc(F)c(C(=O)c2c[nH]c3ncc(-c4ccc(Cl)cc4)cc23)c1F`, the Potency was 23.5 µM (active).

Turning to `CN(C)Cc1ccc(-c2nc3cccc4c3n2CCNC4=O)cc1`, the Potency is 23.5 µM (active).

On to `Cn1c2cc(S(C)=O)sc2c2cnn(Cc3cccc(N)c3)c(=O)c21` (stereo unspecified), for which the “viability (% of control)” value is 118% (inactive).

As for `CCOC(CN1C(=O)[C@](CC(=O)Nc2ccc(C)cc2)(NC(=O)Nc2ccc(C)cc2)c2ccccc21)OCC`, the Potency was 23.5 µM (active).

For `Nc1nccc(Oc2ccc(NC(=O)c3c[nH]cc(-c4ccc(F)cc4)c3=O)cc2F)c1Cl`, the Potency is 23.5 µM (active).

Regarding `CCC[C@H](NC(=O)C(C#N)=Cc1cccc(Br)n1)c1ccccc1`, the Potency was 1.05 µM (active).

`CC(=O)NC(C)c1ccc(Oc2ccc(OC(C)C)cc2)cc1` (stereo unspecified): the Potency is 16.6 µM (active).

`COc1ccccc1[C@H](c1cccc2ccccc12)[C@@](C)(C#N)C(=O)N1CCC(c2cccc(C(F)(F)F)c2)CC1`: the “viability (% of control)” value was 93.8% (inactive).
